# PubChem BioAssay (Tox21)
# “And” between values parts separate entries of the source, which are not always exact repeats. Equal entries are not always repeated. Inconclusive results are not listed. Where a call stands in place of a potency, no number is given. A structure can be active in one record and inactive in another. The source made the active and inactive calls. Unless noted, calls come from the whole dose curve.
# Assay: qHTS assay for small molecule disruptors of the mitochondrial membrane potential - cell viability (AID 720634);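 note: human HepG2 liver cancer cells; nearly all actives have a fitted effect of over 20% in size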
# Details: HepG2 viability, ATP luminescence (CellTiter-Glo), 1 h; series mostly up to 83.2 µM
# How it was run: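 After overnight attachment at 37 C, HepG2 cells received compound or DMSO vehicle for 1 hr. Viability is then taken from ATP-driven luminescence following a 30 min room-temperature CellTiter-Glo step.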
row,Compound,Potency
1,Nc1cccc(N)n1,inactive
2,CN=C(NC#N)NCCSCc1nc[nH]c1C,inactive
3,NCCNCCNCCN,inactive
4,C=C(C)CC(C)(C)C,inactive
5,CC(C=O)Cc1ccc(C(C)(C)C)cc1 (stereo not drawn),inactive
6,COc1ccc2cc3[n+](cc2c1OC)CCc1cc2c(cc1-3)OCO2,inactive
7,Cc1ncc(CO)c(CO)c1O,inactive
8,CN1Cc2c(N)cccc2C(c2ccccc2)C1 (stereo not drawn),inactive
9,CCCCCCCCCCCC(=O)N(C)CC(=O)O,inactive
10,CCCOCC(C)O (stereo not drawn),inactive
11,O=C1CCCCCCCCCCC1,inactive
12,CC[N+](CC)(CC(=O)Nc1c(C)cccc1C)Cc1ccccc1,inactive
13,CC(=O)OC/C=C(\C)CCC=C(C)C,inactive
14,C=CC(C)(C)C,inactive
15,CC1=CC(=O)CC(C)(C)C1,inactive
16,OCC(O)CS (stereo not drawn),inactive
17,C=C1C[C@]23C[C@@]1(O)CC[C@H]2[C@@]12C=C[C@H](O)[C@@](C)(C(=O)O1)[C@H]2[C@@H]3C(=O)O,inactive
18,OCCOCCOCCOCCOCCO,inactive

row,Compound,Potency
1,C=CC(=O)NCOCCCC,inactive
2,CC(COCC(C)OC(=O)c1ccccc1)OC(=O)c1ccccc1 (stereo not drawn),inactive
3,CC(CN1c2ccccc2Sc2ccccc21)N(C)C (stereo not drawn),inactive
4,O=C1O[C@H]([C@H](O)CO)C(O)=C1O,inactive
5,O=c1n(CCCN2CCN(c3cccc(Cl)c3)CC2)nc2ccccn12,inactive
6,CO[Si](CCCNCCN)(OC)OC,inactive
7,OCC(CO)(CO)CO,inactive
8,C1CCCNCC1,inactive
9,Cc1cccc(C)c1[N+](=O)[O-],inactive
10,COC(=O)/C=C\C(=O)OC,inactive
11,CCN(CC)CCNC(=O)c1ccc(N)cc1,inactive
12,COc1cc(NC(=O)CC(C)=O)c(OC)cc1Cl,inactive
13,C[n+]1ccn(CCO)c1,inactive
14,Clc1cccc(Cl)c1NC1=NCCN1,inactive
15,O=C(NCC1CCCCN1)c1cc(OCC(F)(F)F)ccc1OCC(F)(F)F (stereo not drawn),inactive
16,COc1c(Cl)ccc(Cl)c1C(=O)O,inactive
17,CS(=O)(=O)c1ccc(Cl)cc1,inactive

# Assay: qHTS assay for small molecule disruptors of the mitochondrial membrane potential (AID 720635; active = well fitted inhibition curve with a large enough effect in the signal ratio in the repeat runs; the % refers to the signal ratio; note: potency is the fitted concentration of half-maximal effect)
# Details: HepG2 mitochondrial membrane potential, Mito-MPS dye ratio; series mostly up to 83.2 µM
# How it was run: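 Mitochondrial membrane potential tracked with Mito-MPS dye, red aggregates (ex 540/em 590 nm) against green monomers (ex 490/em 535 nm). Compound treatment 1 hr at 37C, dye 30 min in HepG2.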
Compound,Potency,"ratio activity, negative = MMP loss"
Nc1cccc(N)n1,14.8 µM (active) and 48.6 µM (active),–
CN=C(NC#N)NCCSCc1nc[nH]c1C,inactive,–
NCCNCCNCCN,inactive,–
CC(C=O)Cc1ccc(C(C)(C)C)cc1 (stereo not drawn),61.1 µM (active),–
COc1ccc2cc3[n+](cc2c1OC)CCc1cc2c(cc1-3)OCO2,1.68 µM (active) and 870 nM (active),–
Cc1ncc(CO)c(CO)c1O,inactive,–
CN1Cc2c(N)cccc2C(c2ccccc2)C1 (stereo not drawn),inactive,–
CCCCCCCCCCCC(=O)N(C)CC(=O)O,–,7.77% [at 8.08 µM] (inactive)
CCCOCC(C)O (stereo not drawn),54.5 µM (active) and inactive,–
O=C1CCCCCCCCCCC1,inactive,–
CC1=CC(=O)CC(C)(C)C1,inactive,–
C=C1C[C@]23C[C@@]1(O)CC[C@H]2[C@@]12C=C[C@H](O)[C@@](C)(C(=O)O1)[C@H]2[C@@H]3C(=O)O,inactive,–
OCCOCCOCCOCCOCCO,inactive,–
C=CC(=O)NCOCCCC,inactive,–
CC(COCC(C)OC(=O)c1ccccc1)OC(=O)c1ccccc1 (stereo not drawn),inactive,–
O=C1O[C@H]([C@H](O)CO)C(O)=C1O,inactive,–
O=c1n(CCCN2CCN(c3cccc(Cl)c3)CC2)nc2ccccn12,inactive,–
CO[Si](CCCNCCN)(OC)OC,inactive,–
OCC(CO)(CO)CO,inactive,–
C1CCCNCC1,inactive,–
Cc1cccc(C)c1[N+](=O)[O-],inactive,–
CCN(CC)CCNC(=O)c1ccc(N)cc1,13.3 µM (active),–
COc1cc(NC(=O)CC(C)=O)c(OC)cc1Cl,inactive,–
C[n+]1ccn(CCO)c1,inactive,–
Clc1cccc(Cl)c1NC1=NCCN1,inactive,–
O=C(NCC1CCCCN1)c1cc(OCC(F)(F)F)ccc1OCC(F)(F)F (stereo not drawn),inactive,–
COc1c(Cl)ccc(Cl)c1C(=O)O,inactive,–
CS(=O)(=O)c1ccc(Cl)cc1,inactive,–
